According to PubChem BioAssay AID1159580 (chemical genetic matrix, 2015):
About 2,000 (36%) of roughly 5,500 compounds were called active. About 18% were inconclusive and are not listed. No stated cut-off is given here; in the data, active means normalized growth mostly below about 0.91 (no sharp cut-off); inconclusive means no clear call, values can overlap the other calls; inactive means mostly above about 0.92. The list shows a part of the results.

Test: chemical genetic growth profiling, strain panel (AID 1159580);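 further: tested at 20 µM; growth read once vehicle control cultures reached saturation at 30 °C; 1 = growth at the plate median or of vehicle wells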
Details: growth OD
[1] = S. cerevisiae deletion strains, locus YDL101C, strain DUN1, stronger effect = lower value
[2] = S. cerevisiae deletion strains, locus YHR030C, strain SLT2, stronger effect = lower value
[3] = S. cerevisiae deletion strains, locus YAL013W, strain DEP1, stronger effect = lower value
[4] = S. cerevisiae deletion strains, locus YBR229C, strain ROT2, stronger effect = lower value
[5] = S. cerevisiae deletion strains, locus YDR150W, strain NUM1, stronger effect = lower value
[6] = S. cerevisiae deletion strains, locus YEL061C, strain CIN8, stronger effect = lower value
[7] = S. cerevisiae deletion strains, locus YGR078C, strain PAC10, stronger effect = lower value
[8] = S. cerevisiae deletion strains, locus YHR087W, strain rtc3, stronger effect = lower value
[9] = S. cerevisiae deletion strains, locus YJR043C, strain POL32, stronger effect = lower value
[10] = S. cerevisiae deletion strains, locus YJR075W, strain HOC1, stronger effect = lower value
[11] = S. cerevisiae deletion strains, locus YLR039C, strain RIC1, stronger effect = lower value
[12] = S. cerevisiae deletion strains, locus YLR058C, strain SHM2 (second series), stronger effect = lower value
[13] = S. cerevisiae deletion strains, locus YLR085C, strain ARP6, stronger effect = lower value
[14] = S. cerevisiae deletion strains, locus YLR262C, strain YPT6, stronger effect = lower value
[15] = S. cerevisiae deletion strains, locus YML094W, strain GIM5, stronger effect = lower value
[16] = S. cerevisiae deletion strains, locus YMR219W, strain ESC1, stronger effect = lower value
[17] = S. cerevisiae deletion strains, locus YMR263W, strain SAP30, stronger effect = lower value
[18] = S. cerevisiae deletion strains, locus YNL153C, strain GIM3, stronger effect = lower value
[19] = S. cerevisiae deletion strains, locus YNL298W, strain CLA4 (second series), stronger effect = lower value
[20] = S. cerevisiae deletion strains, locus YNL322C, strain KRE1, stronger effect = lower value
[21] = S. cerevisiae deletion strains, locus YNR030W, strain Alg12, stronger effect = lower value
[22] = S. cerevisiae deletion strains, locus YOL006C, strain TOP1, stronger effect = lower value
[23] = S. cerevisiae deletion strains, locus YPL055C, strain LGE1, stronger effect = lower value
[24] = S. cerevisiae deletion strains, locus YPL241C, strain CIN2, stronger effect = lower value
[25] = S. cerevisiae deletion strains, locus YPR135W, strain CTF4, stronger effect = lower value
[26] = S. cerevisiae strains, strain wild type, stronger effect = lower value

Measured: normalized growth

Cc1ccc(NNC(=O)c2c(C)noc2C)cc1Cl
inactive: S. cerevisiae deletion strains, locus YAR019C, strain CDC15, stronger effect = lower value 0.977 | S. cerevisiae deletion strains, locus YBL105C, strain PKC1, stronger effect = lower value 0.972 | S. cerevisiae deletion strains, locus YBR135W, strain CKS1, stronger effect = lower value 0.982 | S. cerevisiae deletion strains, locus YBR136W, strain MEC1, stronger effect = lower value 0.975 | S. cerevisiae deletion strains, locus YBR160W, strain CDC28, stronger effect = lower value 0.982 | S. cerevisiae deletion strains, locus YDL017W, strain CDC7, stronger effect = lower value 0.979 | S. cerevisiae deletion strains, locus YDL028C, strain MPS1, stronger effect = lower value 0.986 | [1] 0.976 | S. cerevisiae deletion strains, locus YDL108W, strain KIN28, stronger effect = lower value 0.981 | S. cerevisiae deletion strains, locus YDL132W, strain cdc53, stronger effect = lower value 0.987 | S. cerevisiae deletion strains, locus YDL214C, strain PRR2, stronger effect = lower value 0.939 | S. cerevisiae deletion strains, locus YDR052C, strain DBF4, stronger effect = lower value 0.988 | S. cerevisiae deletion strains, locus YDR054C, strain cdc34, stronger effect = lower value 0.993 | S. cerevisiae deletion strains, locus YDR226W, strain ADK1, stronger effect = lower value 0.978 | S. cerevisiae deletion strains, locus YDR477W, strain SNF1, stronger effect = lower value 0.946 | S. cerevisiae deletion strains, locus YER123W, strain YCK3, stronger effect = lower value 0.857 | S. cerevisiae deletion strains, locus YER133W, strain GLC7, stronger effect = lower value 0.947 | S. cerevisiae deletion strains, locus YFL009W, strain cdc4, stronger effect = lower value 0.986 | S. cerevisiae deletion strains, locus YFL029C, strain CAK1, stronger effect = lower value 0.984 | S. cerevisiae deletion strains, locus YFR003C, strain YPI1, stronger effect = lower value 0.983 | S. cerevisiae deletion strains, locus YFR019W, strain FAB1, stronger effect = lower value 0.903 | S. cerevisiae deletion strains, locus YFR028C, strain CDC14, stronger effect = lower value 0.992 | S. cerevisiae deletion strains, locus YGR040W, strain KSS1, stronger effect = lower value 0.925 | S. cerevisiae deletion strains, locus YGR052W, strain FMP48, stronger effect = lower value 0.987 | S. cerevisiae deletion strains, locus YGR092W, strain DBF2, stronger effect = lower value 0.833 | [2] 0.865 | S. cerevisiae deletion strains, locus YHR079C, strain IRE1, stronger effect = lower value 0.964 | S. cerevisiae deletion strains, locus YHR082C, strain KSP1, stronger effect = lower value 1.02 | S. cerevisiae deletion strains, locus YHR205W, strain SCH9, stronger effect = lower value 0.926 | S. cerevisiae deletion strains, locus YIL147C, strain SLN1, stronger effect = lower value 0.983 | S. cerevisiae deletion strains, locus YJL095W, strain BCK1, stronger effect = lower value 0.929 | S. cerevisiae deletion strains, locus YJL128C, strain PBS2, stronger effect = lower value 0.979 | S. cerevisiae deletion strains, locus YJL157C, strain FAR1, stronger effect = lower value 0.923 | S. cerevisiae deletion strains, locus YJR016C, strain ILV3, stronger effect = lower value 0.981 | S. cerevisiae deletion strains, locus YJR066W, strain TOR1 (second series), stronger effect = lower value 0.909 | S. cerevisiae deletion strains, locus YJR066W, strain TOR1, stronger effect = lower value 0.983 | S. cerevisiae deletion strains, locus YKL048C, strain ELM1, stronger effect = lower value 0.916 | S. cerevisiae deletion strains, locus YKL067W, strain YNK1, stronger effect = lower value 0.935 | S. cerevisiae deletion strains, locus YKL101W, strain HSL1, stronger effect = lower value 0.943 | S. cerevisiae deletion strains, locus YKL193C, strain SDS22, stronger effect = lower value 0.985 | S. cerevisiae deletion strains, locus YKL203C, strain TOR2, stronger effect = lower value 1 | S. cerevisiae deletion strains, locus YLR113W, strain HOG1, stronger effect = lower value 0.868 | S. cerevisiae deletion strains, locus YLR133W, strain CKI1, stronger effect = lower value 0.943 | S. cerevisiae deletion strains, locus YLR403W, strain SFP1, stronger effect = lower value 0.92 | S. cerevisiae deletion strains, locus YML070W, strain DAK1, stronger effect = lower value 0.906 | S. cerevisiae deletion strains, locus YMR001C, strain CDC5, stronger effect = lower value 0.984 | S. cerevisiae deletion strains, locus YMR205C, strain PFK2 (second series), stronger effect = lower value 0.955 | S. cerevisiae deletion strains, locus YMR277W, strain FCP1, stronger effect = lower value 0.986 | S. cerevisiae deletion strains, locus YNL006W, strain LST8, stronger effect = lower value 0.99 | S. cerevisiae deletion strains, locus YNL020C, strain ARK1, stronger effect = lower value 0.948 | S. cerevisiae deletion strains, locus YNL161W, strain CBK1, stronger effect = lower value 0.98 | S. cerevisiae deletion strains, locus YNL183C, strain NPR1, stronger effect = lower value 0.98 | S. cerevisiae deletion strains, locus YNL207W, strain RIO2, stronger effect = lower value 0.992 | S. cerevisiae deletion strains, locus YNL222W, strain SSU72, stronger effect = lower value 0.982 | S. cerevisiae deletion strains, locus YNL307C, strain MCK1 (second series), stronger effect = lower value 0.881 | S. cerevisiae deletion strains, locus YOL078W, strain AVO1, stronger effect = lower value 0.98 | S. cerevisiae deletion strains, locus YOL136C, strain PFK27, stronger effect = lower value 0.922 | S. cerevisiae deletion strains, locus YOR061W, strain CKA2, stronger effect = lower value 0.917 | S. cerevisiae deletion strains, locus YOR119C, strain RIO1, stronger effect = lower value 0.976 | S. cerevisiae deletion strains, locus YOR231W, strain MKK1, stronger effect = lower value 0.917 | S. cerevisiae deletion strains, locus YOR329C, strain SCD5, stronger effect = lower value 0.986 | S. cerevisiae deletion strains, locus YPL031C, strain PHO85, stronger effect = lower value 0.944 | S. cerevisiae deletion strains, locus YPL153C, strain RAD53, stronger effect = lower value 0.922 | S. cerevisiae deletion strains, locus YPL204W, strain HRR25, stronger effect = lower value 0.956 | S. cerevisiae deletion strains, locus YPL209C, strain IPL1, stronger effect = lower value 0.973 | S. cerevisiae deletion strains, locus YPL256C, strain CLN2, stronger effect = lower value 0.903 | S. cerevisiae deletion strains, locus YPR025C, strain CCL1, stronger effect = lower value 0.981 | S. cerevisiae deletion strains, locus YPR106W, strain ISR1, stronger effect = lower value 0.981 | S. cerevisiae deletion strains, locus YPR111W, strain DBF20, stronger effect = lower value 0.961 | S. cerevisiae deletion strains, strain NNK1, stronger effect = lower value 0.975 | S. cerevisiae deletion strains, strain TSCII, stronger effect = lower value 0.98

Cc1onc(-c2c(Cl)cccc2Cl)c1C(=O)Oc1ccc(Cl)c(Cl)c1
inactive: [3] 1.01 | [4] 0.995 | [1] 0.996 | [5] 1.01 | [6] 1.01 | [7] 1.03 | [2] 1.21 | [8] 1.06 | [9] 0.998 | [10] 0.99 | [11] 1.19 | [12] 0.986 | [13] 0.991 | [14] 1.16 | [15] 0.998 | [16] 0.992 | [17] 1.01 | S. cerevisiae deletion strains, locus YNL128W, strain TEP1, stronger effect = lower value 1 | [18] 1.03 | [19] 1.01 | [20] 1.01 | [21] 0.987 | [22] 1.07 | [23] 1 | [24] 0.973 | [25] 1.14 | [26] 1.01

COC(=O)c1c(-c2c(Cl)cccc2Cl)noc1NC(=O)NN1CCCCC1
inactive: [3] 1.02 | [4] 1.02 | S. cerevisiae deletion strains, locus YCL061C, strain MRC1, stronger effect = lower value 1.01 | [1] 1.01 | S. cerevisiae deletion strains, locus YDL134C, strain PPH21, stronger effect = lower value 0.993 | [5] 0.993 | [6] 1 | [7] 1.03 | S. cerevisiae deletion strains, locus YGR229C, strain SMI1, stronger effect = lower value 1 | [2] 0.973 | [8] 1.03 | S. cerevisiae deletion strains, locus YJL187C, strain SWE1, stronger effect = lower value 1.01 | [9] 1.01 | [10] 1.02 | S. cerevisiae deletion strains, locus YKL190W, strain CNB1, stronger effect = lower value 1 | [11] 0.963 | [12] 1.01 | [13] 0.992 | [14] 0.977 | [15] 1.04 | [16] 1.01 | [17] 1 | S. cerevisiae deletion strains, locus YMR307W, strain GAS1, stronger effect = lower value 1 | [18] 1.01 | [19] 1 | [20] 1.01 | [21] 0.987 | [22] 1.05 | [23] 1.01 | [24] 0.911 | [25] 0.969 | [26] 0.999
